Source: PubChem BioAssay AID686979 (National Center for Advancing Translational Sciences (NCATS), 2013)
Out of some 420,000 compounds screened, about 50,000 (12%) were called active. Another 26% or so got no clear call; they are omitted. Only a selection was taken, and actives are over-represented in it overall. Values without a mark were called inactive. The call rests on the fitted dose curve; in most records, active means well fitted inhibition curve with a large enough effect; inconclusive means small, poorly fitted or top-dose-only effect; inactive means flat fitted curve, though single readings scatter.

assay: qHTS for Inhibitors of human tyrosyl-DNA phosphodiesterase 1 (TDP1): qHTS in cells in presence of CPT; settings: chicken DT40 Tdp1-/-;hTDP1 cells + 20 nM CPT, ATP luminescence, 48 h; series mostly up to 46.2 µM; activity change, negative = growth inhibition: at the top concentration; further: nearly all actives have a fitted effect of over 55% in size
How it was run: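 Chicken DT40 Tdp1-/- cells complemented with human TDP1, 400 cells/well, exposed to compounds plus 20 nM camptothecin for at least 48 h at 37 C; viability read as ATP content by CellTiter-Glo luminescence.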
On the % scale 0 is the no-effect control and ±100 the full control effect; potency means the concentration at half of the fitted maximal effect.

Compared with `NS(=O)(=O)c1cccc(NC(=O)COC(=O)/C=C/c2ccco2)c1`, `O=C(/C=C/c1cccc([N+](=O)[O-])c1)NCCSCc1ccco1` is lower in “activity change, negative = growth inhibition” value: 1.47% for the first, -16.6% for the second.

Going from `CCC(C)C(CO)NC(=O)/C=C/[C@H]1O[C@@H](n2cnc3c(NC(=O)c4ccccc4)ncnc32)[C@H](O)[C@@H]1O` (stereo partly specified) to `CCOc1ccc(C(=O)Nc2c3c(nn2-c2ccccc2)CS(=O)(=O)C3)cc1`, the “activity change, negative = growth inhibition” value falls from 3.57% to -2.2%.

Going from `Cc1ccnc(NC(=O)c2ccoc2C)c1` to `COC(=O)c1sc(=S)n(-c2ccc(Cl)cc2)c1C`, the “activity change, negative = growth inhibition” value falls from -5.15% to -11.9%.

First: C/C(=N\NC(=O)c1ccccc1C)c1ccc(N2CCOCC2)cc1
Second: COc1ccc(-n2nnnc2CNC(=O)c2ccc3ccccc3c2)cc1
The “activity change, negative = growth inhibition” value of the first is higher: -5.61% for the first, -13.1% for the second.

Compared with `OC(CBr)CN1CCCCC1` (stereo unspecified), `COc1cc(CN2CCCN(C)CC2)c([N+](=O)[O-])cc1OC` is lower in “activity change, negative = growth inhibition” value: -5.66% for the first, -17.5% for the second.

Going from `O=C(NCc1nnnn1-c1ccc(Cl)cc1)c1ccc2c(c1)OCO2` to `O=C(CCn1c(=O)c2ccccc2n(Cc2ccc(Cl)cc2)c1=O)NCc1ccc2c(c1)OCO2`, the “activity change, negative = growth inhibition” value falls from -14.2% to -29.2%.

Compared with `COc1ccc(Cl)cc1NS(=O)(=O)c1cccc(C(=O)NC2CCC(O)CC2)c1` (stereo unspecified), `COc1ccc(C(=O)NC2CC2)cc1OC1CCN(Cc2cnn(C)c2)CC1` is lower in “activity change, negative = growth inhibition” value: 1.8% for the first, -4.23% for the second.

First: O=C(NCCc1ccccc1Cl)C1CCC(=O)N(CCCc2ccccc2)C1 (stereo unspecified)
Second: O=C(CCC1CCCN(Cc2ccc(O)c(Cl)c2)C1)NCc1ccccc1F (stereo unspecified)
The “activity change, negative = growth inhibition” value of the first is lower: -29.6% for the first, -19% for the second.

First: COc1ccc(C(=O)O)cc1S(=O)(=O)NCc1cccnc1
Second: CCOc1ccc(S(=O)(=O)NCCCn2ccnc2)cc1NC(C)=O
The “activity change, negative = growth inhibition” value of the first is lower: -2.76% for the first, 4.07% for the second.

Compared with `CCOc1ccc(NC(=O)Cn2c(=O)n(CCCC(=O)NCc3ccc4c(c3)OCO4)c(=O)c3ccccc32)cc1`, `CCOc1ccc(NC(=O)c2ccc(NC(=O)COC(=O)c3ccc(NC(=O)CC#N)cc3)cc2)cc1` is lower in “activity change, negative = growth inhibition” value: -2.1% for the first, -19.3% for the second.

Compared with `CCCCn1c(SCC(=O)N2CCCC2=O)nc2cc(S(N)(=O)=O)ccc21`, `CCCCn1c(SCC(=O)N2CCC(C(=O)OCC)CC2)nc2cc(S(N)(=O)=O)ccc21` is higher in “activity change, negative = growth inhibition” value: -16% for the first, -9.44% for the second.

Compared with `COc1cccc(Cn2cnc3c([N+](=O)[O-])c(C)c(C)cc32)c1`, `COc1cc(CNCc2ccc3c(c2)OCO3)c([N+](=O)[O-])cc1OC` is higher in “activity change, negative = growth inhibition” value: -13% for the first, -5.01% for the second.

Going from `CCc1ccc2[nH]c(=O)c(Cc3ccccc3)c(O)c2c1` to `CSc1cccc(NC(=O)CSc2ccccc2)c1`, the “activity change, negative = growth inhibition” value rises from -29.7% to -0.186%.

First: CCC(=O)Nc1ccc(C(=O)Nc2cccc(OC)c2)cc1
Second: CCOc1ccc(NC(=O)c2ccc(NC(=O)C3CCCO3)cc2)cc1 (stereo unspecified)
The “activity change, negative = growth inhibition” value of the first is higher: 5.12% for the first, 0.978% for the second.

Compared with `CCOc1ccc(NC(=O)c2ccc(CSc3nnnn3C)cc2)cc1`, `COC(=O)c1ccc(NC(=O)CSc2nc(N)c(NC(=O)c3ccc(Br)o3)c(=O)[nH]2)cc1` is higher in “activity change, negative = growth inhibition” value: -9.3% for the first, 1.82% for the second.

First: O=C(CCC1CCCC1)N=C1SC2CS(=O)(=O)CC2N1Cc1ccccc1 (stereo unspecified)
Second: Cn1c(-c2ccccc2)c[n+]2c1CCCCC2
The “activity change, negative = growth inhibition” value of the first is lower: -18.1% for the first, 5.76% for the second.

First: CCc1ccc([C@@H]2CC(=O)[C@@H]3CN(S(=O)(=O)c4ccc(C)cc4)[C@H](c4ccc(Cl)cc4)C[C@@H]3N2S(=O)(=O)c2ccc(C)cc2)cc1
Second: CC(NC(=O)c1ccc(S(=O)(=O)Nc2ccccc2)cc1)c1ccc(S(N)(=O)=O)cc1 (stereo unspecified)
The “activity change, negative = growth inhibition” value of the first is lower: -4.59% for the first, -0.898% for the second.

Compared with `CCOc1ccc(N2CC(C(=O)N/N=C/c3sccc3C)CC2=O)cc1` (stereo unspecified), `CCC(C(=O)NC1CCCCC1)N(C(=O)c1snc(C(N)=O)c1N)c1ccc(OC)cc1OC` (stereo unspecified) is lower in “activity change, negative = growth inhibition” value: 9.79% for the first, -28.2% for the second.

Going from `C[C@H](CO)N1C[C@H](C)[C@@H](CN(C)C(=O)Nc2ccc3c(c2)OCO3)Oc2c(cccc2N(C)C)C1=O` to `CC(C)(C)C(=O)Nc1c(Br)c(C2CC2)nn1-c1ccccc1`, the “activity change, negative = growth inhibition” value rises from -18.9% to -3.25%.

Compared with `CN1CCN(CC#CCC2(O)c3ccccc3-c3ccccc32)CC1`, `O=C(O)C(F)(F)C(NCc1ccccc1)c1ccccc1` (stereo unspecified) is higher in “activity change, negative = growth inhibition” value: -12.5% for the first, -10.3% for the second.

In the case of `C/C(=N\NC(=O)c1ccoc1C)c1ccccc1O`, the Potency was 10.3 µM (active).
In the case of `O=C(NCc1nnnn1-c1ccc(Cl)cc1)c1ccc([N+](=O)[O-])o1`, the Potency was 18.4 µM (active).
With `COc1cc(C(=O)NC2CCN(C)CC2)ccc1Nc1ncc2c(n1)N(C1CCC(O)CC1)CCC(=O)N2C` (stereo unspecified) the Potency was 16.4 µM (active).
For `O=C(CCCCn1c(=O)c2ccccc2n(CC(=O)Nc2cccc(C(F)(F)F)c2)c1=O)NCc1ccc2c(c1)OCO2`, the Potency was 18.4 µM (active).
In the case of `CCCCn1c(SCc2ncc(-c3ccccc3)o2)nc2cc(S(N)(=O)=O)ccc21`, the Potency was 11.6 µM (active).
With `CCOc1ccc(C(=O)Nc2cccc(-c3ccc4nncn4n3)c2)cc1` the Potency was 20.6 µM (active).
In the case of `CCOc1ccc(C(=O)Nc2cccc(SC)c2)cc1`, the Potency was 6.51 µM (active).
For `CCOc1ccc(C(=O)Nc2ccncc2)cc1`, the Potency was 10.3 µM (active).
For `Clc1ccc(C[n+]2cc(-c3ccc(Cl)cc3)n3c2CCC3)cc1`, the Potency was 4.61 µM (active).
With `Clc1ccc(C[n+]2cc(-c3ccccc3)n3c2CCC3)cc1` the Potency was 2.91 µM (active).
In the case of `COc1cc2c(cc1OC)C(Cc1cc(OC)c(OC)cc1[N+](=O)[O-])=NCC2`, the Potency was 5.17 µM (active).
